# Among all 5,700 compounds or so, about 85 (1%) were called active. Rule as the data show it: active = p53-positive nuclei above about 36% (passing the limit was not always enough); inactive = the rest. What follows is part of a selection rich in actives, with near analogues and random picks from the rest.
# Key:
# [1] = p53 stabilisation in HPV-positive human cells, imaging, p53-positive nuclei imaging, 24 h, 48 h (AID 1508601); details: 24/48 h
# [2] = biological target: Cellular tumor antigen p53 (Homo sapiens) (UniProt P04637); test: as above; details: 24/48 h, stronger effect = higher value
# Cellular tumor antigen p53 (Homo sapiens), sequence (P04637 whole entry, looked up): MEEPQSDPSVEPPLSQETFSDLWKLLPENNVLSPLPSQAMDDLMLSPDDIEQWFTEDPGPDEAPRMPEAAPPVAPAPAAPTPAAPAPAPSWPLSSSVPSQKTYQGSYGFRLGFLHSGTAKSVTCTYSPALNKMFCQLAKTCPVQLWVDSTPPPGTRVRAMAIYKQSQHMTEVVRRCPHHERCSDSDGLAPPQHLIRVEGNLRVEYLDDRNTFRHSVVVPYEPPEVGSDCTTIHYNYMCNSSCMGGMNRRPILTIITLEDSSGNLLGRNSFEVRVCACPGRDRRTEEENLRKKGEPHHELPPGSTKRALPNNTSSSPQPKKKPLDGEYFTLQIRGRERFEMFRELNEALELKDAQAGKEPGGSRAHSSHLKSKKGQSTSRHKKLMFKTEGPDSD
# [3] = measured here: cell number at 24 h, Library stock concentration: 10 mM
# [4] = measured here: cell number at 48 h, Library stock concentration: 10 mM
# [5] = Library stock concentration: 10 mM
# [6] = measured here: p53 positive nuclei at 24 h, Library stock concentration: 10 mM
# [7] = measured here: cell number at 24 h, concentration not given here
# [8] = measured here: cell number at 48 h, concentration not given here
# [9] = measured here: p53 positive nuclei at 24 h, concentration not given here
smiles,measurement,setting,value
Cc1sc2c(c1C)C(c1ccc(Cl)cc1)=NC(CC(=O)Nc1ccc(O)cc1)c1nnc(C)n1-2 (stereo not drawn),"nuclei count, normalised","[1]; measured here: cell number at 24 h, Library stock concentration: 80 uM",110%
same,"nuclei count, normalised","[1]; measured here: cell number at 24 h, Library stock concentration: 400 uM",120%
same,"nuclei count, normalised","[1]; measured here: cell number at 24 h, Library stock concentration: 2 mM",113%
same,"nuclei count, normalised","[1]; measured here: cell number at 24 h, Library stock concentration: 3.33 mM",119%
same,"nuclei count, normalised",[1]; [3],114%
same,"nuclei count, normalised","[1]; measured here: cell number at 48 h, Library stock concentration: 80 uM",108%
same,"nuclei count, normalised","[1]; measured here: cell number at 48 h, Library stock concentration: 400 uM",119%
same,"nuclei count, normalised","[1]; measured here: cell number at 48 h, Library stock concentration: 2 mM",111%
same,"nuclei count, normalised","[1]; measured here: cell number at 48 h, Library stock concentration: 3.33 mM",117%
same,"nuclei count, normalised",[1]; [4],109%
same,"p53-positive nuclei, normalised",[2]; Library stock concentration: 80 uM,0.0544% (inactive)
same,"p53-positive nuclei, normalised",[2]; Library stock concentration: 400 uM,0.0288% (inactive)
same,"p53-positive nuclei, normalised",[2]; Library stock concentration: 2 mM,3.49% (inactive)
same,"p53-positive nuclei, normalised",[2]; Library stock concentration: 3.33 mM,3.67% (inactive)
same,"p53-positive nuclei, normalised",[2]; [5],9.67% (inactive)
same,"p53-positive nuclei, normalised","[2]; measured here: p53 positive nuclei at 24 h, Library stock concentration: 80 uM",0.123%
same,"p53-positive nuclei, normalised","[2]; measured here: p53 positive nuclei at 24 h, Library stock concentration: 400 uM",0.712%
same,"p53-positive nuclei, normalised","[2]; measured here: p53 positive nuclei at 24 h, Library stock concentration: 2 mM",19.6%
same,"p53-positive nuclei, normalised","[2]; measured here: p53 positive nuclei at 24 h, Library stock concentration: 3.33 mM",10.4%
same,"p53-positive nuclei, normalised",[2]; [6],46.6%
CCCCC/C=C\C/C=C\C/C=C\C/C=C\CCCC(=O)N[C@@H](CO)C(=O)O,"nuclei count, normalised",[1]; [7],108%
same,"nuclei count, normalised",[1]; [8],107%
same,"p53-positive nuclei, normalised",[2]; concentration not given here,0.0364% (inactive)
same,"p53-positive nuclei, normalised",[2]; [9],-0.0848%
C=C(C)[C@@H]1CCC(C)=C[C@H]1c1c(OC)cc(CCCCC)cc1OC,"nuclei count, normalised",[1]; [7],107%
same,"nuclei count, normalised",[1]; [8],109%
same,"p53-positive nuclei, normalised",[2]; concentration not given here,0.00281% (inactive)
same,"p53-positive nuclei, normalised",[2]; [9],-0.021%
CCCCC/C=C\C/C=C\C/C=C\C/C=C\CCCC(=O)NC1CC1,"nuclei count, normalised",[1]; [7],110%
same,"nuclei count, normalised",[1]; [8],110%
same,"p53-positive nuclei, normalised",[2]; concentration not given here,-0.0789% (inactive)
same,"p53-positive nuclei, normalised",[2]; [9],-0.0843%
C[C@@H]1O[C@@H](O[C@H]2CC[C@]3(C=O)C4CC[C@]5(C)[C@@H](C6=CC(=O)OC6)CC[C@]5(O)C4CC[C@]3(O)C2)[C@H](O)[C@H](O)[C@H]1O (stereo partly drawn),"nuclei count, normalised",[1]; [7],35.2%
same,"nuclei count, normalised",[1]; [8],23.7%
same,"p53-positive nuclei, normalised",[2]; concentration not given here,28.5% (inactive)
same,"p53-positive nuclei, normalised",[2]; [9],2.41%
CC1OC(O[C@H]2CC[C@@]3(C)[C@@H](CC[C@@H]4[C@H]3CC[C@]3(C)[C@@H](C5=CC(=O)OC5)CC[C@]43O)C2)CC(O)C1O (stereo partly drawn),"nuclei count, normalised","[1]; measured here: cell number at 24 h, Library stock concentration: 500 nM",65.6%
same,"nuclei count, normalised","[1]; measured here: cell number at 24 h, Library stock concentration: 1.5 uM",57.4%
same,"nuclei count, normalised","[1]; measured here: cell number at 24 h, Library stock concentration: 4.6 uM",53%
same,"nuclei count, normalised","[1]; measured here: cell number at 24 h, Library stock concentration: 13.7 uM",48.6%
same,"nuclei count, normalised","[1]; measured here: cell number at 24 h, Library stock concentration: 41 uM",45.4%
same,"nuclei count, normalised","[1]; measured here: cell number at 24 h, Library stock concentration: 123 uM",41.8%
same,"nuclei count, normalised","[1]; measured here: cell number at 24 h, Library stock concentration: 370 uM",40.1%
same,"nuclei count, normalised","[1]; measured here: cell number at 24 h, Library stock concentration: 1.111 mM",41.7%
same,"nuclei count, normalised","[1]; measured here: cell number at 24 h, Library stock concentration: 3.333 mM",42.7%
same,"nuclei count, normalised",[1]; [3],42.7%
same,"nuclei count, normalised","[1]; measured here: cell number at 48 h, Library stock concentration: 500 nM",46.8%
same,"nuclei count, normalised","[1]; measured here: cell number at 48 h, Library stock concentration: 1.5 uM",37.2%
same,"nuclei count, normalised","[1]; measured here: cell number at 48 h, Library stock concentration: 4.6 uM",33.8%
same,"nuclei count, normalised","[1]; measured here: cell number at 48 h, Library stock concentration: 13.7 uM",32.8%
same,"nuclei count, normalised","[1]; measured here: cell number at 48 h, Library stock concentration: 41 uM",29.8%
same,"nuclei count, normalised","[1]; measured here: cell number at 48 h, Library stock concentration: 123 uM",30.1%
same,"nuclei count, normalised","[1]; measured here: cell number at 48 h, Library stock concentration: 370 uM",27.4%
same,"nuclei count, normalised","[1]; measured here: cell number at 48 h, Library stock concentration: 1.111 mM",28.3%
same,"nuclei count, normalised","[1]; measured here: cell number at 48 h, Library stock concentration: 3.333 mM",30.1%
same,"nuclei count, normalised",[1]; [4],29%
same,"p53-positive nuclei, normalised",[2]; Library stock concentration: 500 nM,1.14% (inactive)
same,"p53-positive nuclei, normalised",[2]; Library stock concentration: 1.5 uM,2.17% (inactive)
same,"p53-positive nuclei, normalised",[2]; Library stock concentration: 4.6 uM,5.96% (inactive)
same,"p53-positive nuclei, normalised",[2]; Library stock concentration: 13.7 uM,13.9% (inactive)
same,"p53-positive nuclei, normalised",[2]; Library stock concentration: 41 uM,17.9% (inactive)
same,"p53-positive nuclei, normalised",[2]; Library stock concentration: 123 uM,17.3% (inactive)
same,"p53-positive nuclei, normalised",[2]; Library stock concentration: 370 uM,15.8% (inactive)
same,"p53-positive nuclei, normalised",[2]; Library stock concentration: 1.111 mM,18.6% (inactive)
same,"p53-positive nuclei, normalised",[2]; Library stock concentration: 3.333 mM,15.3% (inactive)
same,"p53-positive nuclei, normalised",[2]; [5],14% (inactive)
same,"p53-positive nuclei, normalised","[2]; measured here: p53 positive nuclei at 24 h, Library stock concentration: 500 nM",0.0832%
same,"p53-positive nuclei, normalised","[2]; measured here: p53 positive nuclei at 24 h, Library stock concentration: 1.5 uM",0.441%
same,"p53-positive nuclei, normalised","[2]; measured here: p53 positive nuclei at 24 h, Library stock concentration: 4.6 uM",2.38%
same,"p53-positive nuclei, normalised","[2]; measured here: p53 positive nuclei at 24 h, Library stock concentration: 13.7 uM",2.28%
same,"p53-positive nuclei, normalised","[2]; measured here: p53 positive nuclei at 24 h, Library stock concentration: 41 uM",1.13%
same,"p53-positive nuclei, normalised","[2]; measured here: p53 positive nuclei at 24 h, Library stock concentration: 123 uM",0.939%
same,"p53-positive nuclei, normalised","[2]; measured here: p53 positive nuclei at 24 h, Library stock concentration: 370 uM",1.03%
same,"p53-positive nuclei, normalised","[2]; measured here: p53 positive nuclei at 24 h, Library stock concentration: 1.111 mM",1.24%
same,"p53-positive nuclei, normalised","[2]; measured here: p53 positive nuclei at 24 h, Library stock concentration: 3.333 mM",1.62%
same,"p53-positive nuclei, normalised",[2]; [6],0.952%
CO[C@H]1[C@H](O)[C@@H](O[C@H]2CC[C@]3(C=O)C4CC[C@]5(C)[C@@H](C6=CC(=O)OC6)CC[C@]5(O)C4CC[C@@H]3C2)O[C@@H](C)[C@@H]1O (stereo partly drawn),"nuclei count, normalised",[1]; [7],35.5%
same,"nuclei count, normalised",[1]; [8],25.2%
same,"p53-positive nuclei, normalised",[2]; concentration not given here,50.3% (active)
same,"p53-positive nuclei, normalised",[2]; [9],2.96%
O=c1c2cc(F)ccc2ncn1Cc1cn2ccccc2n1,"nuclei count, normalised",[1]; [7],98.7%
same,"nuclei count, normalised",[1]; [8],106%
same,"p53-positive nuclei, normalised",[2]; concentration not given here,-0.262% (inactive)
same,"p53-positive nuclei, normalised",[2]; [9],-0.23%
CCCCC/C=C\C/C=C\C/C=C\C/C=C\CCCC(=O)NC,"nuclei count, normalised",[1]; [7],104%
same,"nuclei count, normalised",[1]; [8],99.6%
same,"p53-positive nuclei, normalised",[2]; concentration not given here,0.0321% (inactive)
same,"p53-positive nuclei, normalised",[2]; [9],-0.0963%

# Reference: PubChem BioAssay AID1508601 (ICCB-Longwood Screening Facility, Harvard Medical School, 2020)
